For experiment [1], the target named is Nuclear receptor subfamily 1 group I member 2 (Homo sapiens) (UniProt O75469). Briefly: CYP3A4 induction through human pregnane X receptor (PXR) by small molecules, qHTS assay (AID 1346984). Note: nearly all actives have a fitted effect of over 40% in size. In short, it runs like this: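 DPX-2 cells (HepG2 co-transfected with PXR and CYP3A4 promoter-luciferase) treated with compounds 24 h at 37C; luciferin-IPA CYP3A4 substrate 3uM final added for 3 h, then One-Glo; luminescence read. qHTS format.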
(qHTS replaces the single test concentration by a dilution series.)

Experiment [2] has as its target Cytochrome P450 2D6 (Homo sapiens) (UniProt P10635). In words: Cytochrome P450 Family 2 Subfamily D Member 6 (CYP2D6) small molecule antagonists: luciferase reporter qHTS assay (AID 1671196). For activity change, negative = inhibition: series mostly up to about 120 µM. Note: nearly all actives have a fitted effect of over 50% in size. Note: potency is the fitted concentration of half-maximal effect. An outline of the steps: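 CYP2D6 enzyme–substrate mix was held with compound for 10 min at room temperature, then NADPH regeneration solution was added and the reaction ran 1 h at room temperature. Luciferin product was detected by luminescence after 20 min with detection reagent.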
A general note: In a reporter assay the amount or activity of a reporter protein is the signal.

Experiment [3] addresses Cytochrome P450 3A4 (Homo sapiens) (UniProt P08684). In words: Cytochrome P450 Family 3 Subfamily A Member 4 (CYP3A4) small molecule antagonists: luciferase reporter qHTS assay (AID 1671201). For activity change, negative = inhibition: series mostly up to about 120 µM. Note: nearly all actives have a fitted effect of over 50% in size. Note: potency is the fitted concentration of half-maximal effect. An outline of the steps:
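P450-Glo CYP3A4 luminescent assay: compounds preincubated 10 min at room temperature with enzyme and proluciferin substrate, NADPH regeneration added, 1 h room-temperature reaction, stopped with luciferin detection reagent; luminescence read after 20 min. Ketoconazole positive control.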

The target of experiment [4] is Cytochrome P450 2C19 (Homo sapiens) (UniProt P33261). In words: Cytochrome P450 Family 2 Subfamily C Member 19 (CYP2C19) small molecule antagonists: luciferase reporter qHTS assay (AID 1671197). For activity change, negative = inhibition: series mostly up to about 120 µM. Note: nearly all actives have a fitted effect of over 65% in size. Note: potency is the fitted concentration of half-maximal effect. In short, it runs like this: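 Light output is proportional to CYP2C19 activity: proluciferin substrate is converted to luciferin, then detected by a luciferin detection reagent that also stops the 1 h, 37C NADPH-driven reaction. Ketoconazole serves as positive control.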

Experiment [5] addresses Cytochrome P450 2C9 (Homo sapiens) (UniProt P11712). In words: Cytochrome P450 Family 2 Subfamily C Member 9 (CYP2C9) small molecule antagonists: luciferase reporter qHTS assay (AID 1671198). For activity change, negative = inhibition: series mostly up to about 120 µM. Note: nearly all actives have a fitted effect of over 50% in size. Note: potency is the fitted concentration of half-maximal effect. In short, it runs like this:
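CYP2C9 activity was measured with a P450-Glo proluciferin substrate. Enzyme–substrate mix was held with compound for 10 min at room temperature, then NADPH regeneration solution was added for 1 h at 37C. Luciferin product was read as luminescence.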

The target in experiment [6] is Cytochrome P450 1A2 (Homo sapiens) (UniProt P05177). Briefly: Cytochrome P450 Family 1 Subfamily A Member 2 (CYP1A2) small molecule antagonists: luciferase reporter qHTS assay (AID 1671199). For activity change, negative = inhibition: series mostly up to about 120 µM. Note: nearly all actives have a fitted effect of over 50% in size. Note: potency is the fitted concentration of half-maximal effect. In short, it runs like this: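 Human CYP1A2 activity measured with a P450-Glo proluciferin substrate; compounds in DMSO preincubated 10 min at room temperature with enzyme-substrate mix, then NADPH regeneration system added for 1 h. Luciferin detection reagent, 20 min, luminescence read.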

Experiment [7] has as its target Voltage-gated inwardly rectifying potassium channel KCNH2 (Homo sapiens) (UniProt Q12809). In words: Human Ether-a-go-go-Related Gene (hERG) channel small molecule antagonists: fluorescence cell-based qHTS assay (AID 1671200).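 For activity change, negative = inhibition: hERG-expressing U2OS cells given a thallium stimulus after FluxOR II dye loading; series mostly up to about 77 µM.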 Note: nearly all actives have a fitted effect of over 50% in size. Note: potency is the fitted concentration of half-maximal effect. An outline of the steps: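 hERG-U2OS cells plated overnight at 37 C, loaded with FluxOR II dye 1 h at RT in dark; after 10 min, thallium stimulus added. Fluorescence (480/540 nm) read kinetically for 2 min at 1 s intervals.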
(Block of hERG is tested as a sign of cardiac risk.)

Records with an inconclusive call do not appear. Unmarked numbers belong to inactive results. Calls of active or inactive are those of the source. Calls come from the whole dose curve; as a rule, active = well fitted curve in the direction sought with a large enough effect in the repeat runs; inconclusive = weak or mixed curves; inactive = no such curve, though single readings can be large; an effect the other way counts as inactive or inconclusive.

Results on 38 molecules are retold here after PubChem BioAssay (Tox21).
% is set by controls: 0 for no effect and ±100 for the full control effect.

Sequence of Cytochrome P450 2D6 (Homo sapiens) (P10635 whole entry, looked up): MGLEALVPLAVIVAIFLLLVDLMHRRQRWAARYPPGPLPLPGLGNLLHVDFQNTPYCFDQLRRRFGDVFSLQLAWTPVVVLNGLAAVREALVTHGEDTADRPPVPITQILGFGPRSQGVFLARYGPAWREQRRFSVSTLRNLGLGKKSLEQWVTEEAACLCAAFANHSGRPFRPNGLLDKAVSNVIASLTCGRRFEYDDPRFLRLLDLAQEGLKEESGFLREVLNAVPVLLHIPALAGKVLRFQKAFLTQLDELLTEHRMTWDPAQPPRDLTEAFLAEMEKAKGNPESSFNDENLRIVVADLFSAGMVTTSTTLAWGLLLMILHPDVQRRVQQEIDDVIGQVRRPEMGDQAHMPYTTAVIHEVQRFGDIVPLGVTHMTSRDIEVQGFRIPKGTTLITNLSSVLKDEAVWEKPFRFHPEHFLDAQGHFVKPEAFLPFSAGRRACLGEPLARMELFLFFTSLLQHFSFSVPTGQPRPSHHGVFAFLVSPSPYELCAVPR
Sequence of Voltage-gated inwardly rectifying potassium channel KCNH2 (Homo sapiens) (Q12809 whole entry, looked up): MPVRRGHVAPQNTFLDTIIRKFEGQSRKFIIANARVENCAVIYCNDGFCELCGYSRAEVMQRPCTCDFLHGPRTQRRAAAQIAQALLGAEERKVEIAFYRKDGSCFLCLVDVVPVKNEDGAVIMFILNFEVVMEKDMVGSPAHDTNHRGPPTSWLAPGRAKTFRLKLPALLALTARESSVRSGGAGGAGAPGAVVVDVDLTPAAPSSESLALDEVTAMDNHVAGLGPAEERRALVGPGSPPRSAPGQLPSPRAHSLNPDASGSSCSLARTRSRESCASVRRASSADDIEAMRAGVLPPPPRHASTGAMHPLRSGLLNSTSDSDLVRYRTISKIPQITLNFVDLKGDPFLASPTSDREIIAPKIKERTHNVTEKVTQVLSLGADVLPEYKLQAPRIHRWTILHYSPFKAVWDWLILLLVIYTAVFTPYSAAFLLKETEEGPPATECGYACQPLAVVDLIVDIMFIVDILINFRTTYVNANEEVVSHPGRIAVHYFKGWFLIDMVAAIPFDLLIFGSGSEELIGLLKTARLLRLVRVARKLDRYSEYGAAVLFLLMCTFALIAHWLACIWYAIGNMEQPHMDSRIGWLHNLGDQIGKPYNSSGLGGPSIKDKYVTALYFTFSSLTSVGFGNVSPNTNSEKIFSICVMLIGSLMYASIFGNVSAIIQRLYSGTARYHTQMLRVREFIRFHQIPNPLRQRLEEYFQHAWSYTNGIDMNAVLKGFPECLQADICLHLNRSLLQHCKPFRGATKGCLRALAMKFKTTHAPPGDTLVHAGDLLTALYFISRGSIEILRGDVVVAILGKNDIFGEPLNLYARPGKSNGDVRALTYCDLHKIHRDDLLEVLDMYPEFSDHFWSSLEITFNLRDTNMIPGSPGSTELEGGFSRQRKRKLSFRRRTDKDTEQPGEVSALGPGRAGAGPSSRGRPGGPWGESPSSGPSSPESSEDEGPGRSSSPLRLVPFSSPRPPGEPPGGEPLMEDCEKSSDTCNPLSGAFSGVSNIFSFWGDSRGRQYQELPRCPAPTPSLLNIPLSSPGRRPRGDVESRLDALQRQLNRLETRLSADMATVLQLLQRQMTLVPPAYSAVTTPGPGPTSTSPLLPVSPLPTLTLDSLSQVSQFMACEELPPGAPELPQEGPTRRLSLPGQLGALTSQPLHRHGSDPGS
Sequence of Cytochrome P450 2C9 (Homo sapiens) (P11712 whole entry, looked up): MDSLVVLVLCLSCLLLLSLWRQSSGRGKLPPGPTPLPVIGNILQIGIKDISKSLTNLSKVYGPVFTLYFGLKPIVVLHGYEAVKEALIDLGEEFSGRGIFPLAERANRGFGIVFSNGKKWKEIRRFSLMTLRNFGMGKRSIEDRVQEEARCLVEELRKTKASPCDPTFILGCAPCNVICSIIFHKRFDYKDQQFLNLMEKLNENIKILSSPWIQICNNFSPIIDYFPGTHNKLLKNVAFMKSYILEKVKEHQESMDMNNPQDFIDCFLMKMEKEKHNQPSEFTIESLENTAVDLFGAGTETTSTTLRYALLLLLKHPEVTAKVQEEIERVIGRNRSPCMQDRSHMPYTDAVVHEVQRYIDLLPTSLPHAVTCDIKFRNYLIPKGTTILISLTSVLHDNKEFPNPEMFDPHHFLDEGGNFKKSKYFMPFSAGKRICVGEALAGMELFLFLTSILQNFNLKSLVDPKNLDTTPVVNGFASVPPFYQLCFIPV
Sequence of Cytochrome P450 1A2 (Homo sapiens) (P05177 whole entry, looked up): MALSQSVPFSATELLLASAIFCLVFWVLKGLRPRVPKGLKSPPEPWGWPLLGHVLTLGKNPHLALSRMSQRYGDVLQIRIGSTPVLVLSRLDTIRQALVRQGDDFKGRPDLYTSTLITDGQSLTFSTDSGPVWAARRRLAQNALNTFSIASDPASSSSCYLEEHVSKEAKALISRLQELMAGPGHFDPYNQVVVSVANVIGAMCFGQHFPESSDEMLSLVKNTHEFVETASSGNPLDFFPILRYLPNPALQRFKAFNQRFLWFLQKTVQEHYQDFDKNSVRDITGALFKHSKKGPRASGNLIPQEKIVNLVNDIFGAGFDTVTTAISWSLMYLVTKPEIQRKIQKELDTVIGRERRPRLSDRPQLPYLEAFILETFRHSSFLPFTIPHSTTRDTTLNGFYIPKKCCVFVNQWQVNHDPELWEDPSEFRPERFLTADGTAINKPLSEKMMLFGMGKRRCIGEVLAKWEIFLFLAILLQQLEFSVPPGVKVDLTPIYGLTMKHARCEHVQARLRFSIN
Sequence of Cytochrome P450 3A4 (Homo sapiens) (P08684 whole entry, looked up): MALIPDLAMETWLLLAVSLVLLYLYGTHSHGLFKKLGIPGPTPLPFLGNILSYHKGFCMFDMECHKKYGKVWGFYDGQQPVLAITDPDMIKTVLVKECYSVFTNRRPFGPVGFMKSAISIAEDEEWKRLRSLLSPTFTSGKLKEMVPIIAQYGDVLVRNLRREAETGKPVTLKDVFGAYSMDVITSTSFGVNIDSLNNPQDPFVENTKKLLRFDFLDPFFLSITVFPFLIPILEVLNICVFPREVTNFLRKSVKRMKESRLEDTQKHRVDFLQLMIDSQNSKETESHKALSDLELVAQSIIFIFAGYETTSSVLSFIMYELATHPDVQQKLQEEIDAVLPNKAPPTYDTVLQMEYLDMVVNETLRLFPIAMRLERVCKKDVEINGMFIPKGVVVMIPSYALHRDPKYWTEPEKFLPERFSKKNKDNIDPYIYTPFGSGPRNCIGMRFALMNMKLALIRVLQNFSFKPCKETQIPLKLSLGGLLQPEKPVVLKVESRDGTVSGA
Sequence of Cytochrome P450 2C19 (Homo sapiens) (P33261 whole entry, looked up): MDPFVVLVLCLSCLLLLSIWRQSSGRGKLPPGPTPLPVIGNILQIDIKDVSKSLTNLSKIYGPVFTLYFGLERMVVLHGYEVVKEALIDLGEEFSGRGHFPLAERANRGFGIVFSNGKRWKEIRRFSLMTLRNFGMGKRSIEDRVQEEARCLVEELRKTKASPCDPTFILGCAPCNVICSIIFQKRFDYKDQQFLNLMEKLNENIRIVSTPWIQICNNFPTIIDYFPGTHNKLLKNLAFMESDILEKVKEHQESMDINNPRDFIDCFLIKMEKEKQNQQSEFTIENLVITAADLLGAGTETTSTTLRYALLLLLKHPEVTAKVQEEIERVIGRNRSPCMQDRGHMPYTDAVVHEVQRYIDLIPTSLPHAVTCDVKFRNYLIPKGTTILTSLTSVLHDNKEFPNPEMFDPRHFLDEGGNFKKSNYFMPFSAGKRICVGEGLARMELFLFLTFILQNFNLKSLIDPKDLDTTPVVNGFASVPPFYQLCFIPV

`COc1ccc2cc(CCC(C)=O)ccc2c1`: the molecule was classed as inactive in experiment [1]. For the same molecule, the Potency entry in experiment [2] and in experiment [3] was “inactive” in each case.
In the case of `C=CC(C)(CCC=C(C)C)OC(=O)C(C)C` (configuration not stated), the Potency result in experiment [2], in experiment [6] and in experiment [7] was “inactive” each time. The Potency was 71 µM (active) in experiment [4], 39.9 µM (active) in experiment [5] and 63.3 µM (active) in experiment [3].
`C=CC(=O)OCC[N+](C)(C)C`: the Potency entry in experiment [2], in experiment [4], in experiment [5], in experiment [6] and in experiment [7] was “inactive” in each case.
For `CC(C)OCCO`, the Potency entry in experiment [2], in experiment [4], in experiment [5], in experiment [6], in experiment [7] and in experiment [3] was “inactive” in each case.
As to `CCCCCCCCCCCC(C)=O`, the Potency entry in experiment [2], in experiment [4], in experiment [5], in experiment [6] and in experiment [7] was “inactive” throughout.
Consider `CCCCCCCC(=O)N(C)C`, for which the Potency entry in experiment [2], in experiment [4], in experiment [5], in experiment [6] and in experiment [7] was “inactive” in each case.
Consider `CC(=O)SC[C@@H](C)C(=O)N1CCC[C@H]1C(=O)N[C@@H](Cc1ccccc1)C(=O)O`, for which the Potency entry in experiment [2], in experiment [4], in experiment [5], in experiment [6], in experiment [7] and in experiment [3] was “inactive” each time.
As for `Cc1cc(C)c(C)c(C)c1`, the Potency result in experiment [2], in experiment [4], in experiment [5], in experiment [6] and in experiment [7] was “inactive” in each case.
Take `O=C(c1ccccc1)c1cccc(O)c1`: the Potency in experiment [2] was 64.3 µM (active); in experiment [4], 22.8 µM (active). Further, the Potency entry in experiment [5] and in experiment [7] was “inactive” throughout.
For `CCOC(=O)CC(C(C)=O)C(C)=O`, the Potency result in experiment [2], in experiment [4], in experiment [5], in experiment [6] and in experiment [3] was “inactive” in each case.
As to `Cc1ccc(O)c(C(=O)c2ccccc2)c1`, the Potency was 11.4 µM (active) in experiment [2]; 1.01 µM (active) in experiment [4]; 5.69 µM (active) in experiment [5]; 1.43 µM (active) in experiment [6]; 32 µM (active) in experiment [3].
For `C[C@@H]1CCC[C@H](C)N1CCCC(O)(c1ccccc1)c1ccccn1` (some centres not stated), the Potency was 0.692 µM (active) in experiment [2] and 8.49 µM (active) in experiment [7]. Further, the Potency entry in experiment [4] and in experiment [5] was “inactive” each time.
`Cc1cc2c(cc1CC(=O)c1sccc1S(=O)(=O)Nc1onc(C)c1Cl)OCO2`: the Potency was 2.45 µM (active) in experiment [2], 8.71 µM (active) in experiment [4] and 8.71 µM (active) in experiment [5]. The Potency entry in experiment [7] was “inactive”.
`Cc1ccc(NC(N)=O)cc1`: the Potency entry in experiment [2], in experiment [4], in experiment [5], in experiment [7] and in experiment [3] was “inactive” each time.
Turning to `COC(=O)/C=C(\C)CCC=C(C)C`, the Potency entry in experiment [2] and in experiment [7] was “inactive” throughout. Further, the Potency in experiment [4] was 25.2 µM (active); in experiment [5] it was 39.9 µM (active); in experiment [3], 31.7 µM (active).
`CCCCCCCCCCCCCCCC(=O)OC`: the activity change, negative = inhibition was 1.63% [at 23.6 µM] in experiment [2]; -1.98% [at 23.6 µM] in experiment [4]; 2.75% [at 23.6 µM] in experiment [5]; -2.98% [at 23.6 µM] in experiment [6]; 2.42% [at 23.6 µM] in experiment [3].
In the case of `CCCCC(O)/C=C(C)/C=C/C=C/C(=O)N1CCCC1=O` (configuration not stated), the Potency entry in experiment [2], in experiment [4], in experiment [5] and in experiment [7] was “inactive” each time.
Regarding `c1cc2ccc3ccc4ccc5cccc6c(c1)c2c3c4c56`, the activity change, negative = inhibition is 0.702% [at 4.07 µM] in experiment [2]; -3.91% [at 4.07 µM] in experiment [4]; -14.6% [at 4.07 µM] in experiment [5]; 0.437% [at 2.72 µM] in experiment [7]; -22.2% [at 4.07 µM] in experiment [3].
For `CSC(=O)c1cccc2nnsc12`, the Potency is 35.6 µM (active) in experiment [2], 12.6 µM (active) in experiment [4], 7.96 µM (active) in experiment [5] and 0.71 µM (active) in experiment [6]. For the same molecule, the Potency result in experiment [7] and in experiment [3] was “inactive” in each case.
On to `CCc1ccc(CC)cc1`, for which the Potency result in experiment [2], in experiment [4], in experiment [5] and in experiment [7] was “inactive” throughout.
Turning to `CCN(CC)CC(=O)Oc1ccc(NC(C)=O)cc1`, the Potency result in experiment [2], in experiment [4], in experiment [5], in experiment [6] and in experiment [3] was “inactive” throughout.
Turning to `N#CC1(N)CCCCC1`, the Potency entry in experiment [2], in experiment [4], in experiment [5], in experiment [6], in experiment [7] and in experiment [3] was “inactive” in each case.
`Cc1ccc2ccccc2n1`: the Potency result in experiment [2], in experiment [4], in experiment [5] and in experiment [7] was “inactive” throughout.
Consider `Cc1ccccc1C#N`, for which the Potency entry in experiment [2], in experiment [4], in experiment [5], in experiment [6], in experiment [7] and in experiment [3] was “inactive” in each case.
For the molecule `Cc1cc(O)c(Cl)cc1C`, the Potency result in experiment [2], in experiment [5], in experiment [7] and in experiment [3] was “inactive” each time. The Potency in experiment [4] was 71 µM (active); in experiment [6], 25.2 µM (active).
As for `CC(=O)OC1CCC(C(C)(C)C)CC1` (configuration not stated), the Potency entry in experiment [2], in experiment [4], in experiment [5] and in experiment [7] was “inactive” each time.
On to `C=CCCCCCCCCCCCCCC`, for which the activity change, negative = inhibition in experiment [2] was -17.7% [at 23.6 µM]; in experiment [5], -3.74% [at 23.6 µM]; in experiment [7], 4.07% [at 15.8 µM]. Besides, in experiment [4], the Potency was 18.6 µM (active).
With `CCOC(=O)CN1CCCC1=O`, the Potency entry in experiment [2], in experiment [4], in experiment [5], in experiment [6], in experiment [7] and in experiment [3] was “inactive” throughout.
For the molecule `CC(C)=CCC/C(C)=C\C#N`, the Potency entry in experiment [2], in experiment [5] and in experiment [7] was “inactive” throughout. In addition, in experiment [4], the Potency was 39.9 µM (active).
With `C=C(C)C(=O)OCCCC`, the Potency result in experiment [2], in experiment [4], in experiment [5], in experiment [7] and in experiment [3] was “inactive” throughout.
`CC(C)(C)OC=O`: the Potency result in experiment [2], in experiment [4], in experiment [5], in experiment [7] and in experiment [3] was “inactive” throughout.
In the case of `C=CC(=O)CC`, the Potency result in experiment [2], in experiment [4], in experiment [5], in experiment [6], in experiment [7] and in experiment [3] was “inactive” throughout.
With `CC(=O)O[C@@H]1CC2C3CCc4cc(OC(=O)c5ccccc5)ccc4C3CCC2(C)[C@H]1OC(C)=O` (some centres not stated), the Potency entry in experiment [2], in experiment [4], in experiment [6] and in experiment [3] was “inactive” in each case. Also, the Potency in experiment [5] was 11 µM (active).
Regarding `C=CCON/C(CCC)=C1\C(=O)CC(C)(C)C(C(=O)OC)=C1O`, the Potency entry in experiment [2] and in experiment [7] was “inactive” throughout. The Potency in experiment [4] was 78.7 µM (active); in experiment [5], 35.2 µM (active); in experiment [3], 35.2 µM (active).
As to `CCCc1ncc(C(=O)O)s1`, the Potency entry in experiment [2], in experiment [4], in experiment [5], in experiment [6] and in experiment [3] was “inactive” each time.
Take `CCO[Si](CC(C)C)(OCC)OCC`: the values for the Potency in experiment [2], in experiment [4] and in experiment [5] were 44.8 µM (active), 35.6 µM (active) and 39.9 µM (active), respectively. In addition, the Potency result in experiment [7] was “inactive”.
On to `O=C1c2ccccc2C(=O)N1CO`, for which the Potency entry in experiment [2], in experiment [4], in experiment [5] and in experiment [7] was “inactive” in each case.
With `CN(C)CCCN(C)C`, the activity change, negative = inhibition is -7.64% [at 10.5 µM] in experiment [2]; -19.3% [at 10.5 µM] in experiment [4]; -13.3% [at 10.5 µM] in experiment [5]; 0.578% [at 6.97 µM] in experiment [7]; 12.7% [at 10.5 µM] in experiment [3]. For the same molecule, the Potency in experiment [6] was 1.95 µM (active).
